# Measured values reported in the supplement of paper PMC4466140.
# What was measured:
# Assay in all cases: SPOT peptide array binding signal intensity (averaged, normalized) (arbitrary units (background-subtracted, floor 0; scale differs between SH3 domains)); higher = stronger binding of the SH3 domain to the peptide
# [1] = molecular target: AgAbp1
# Outline: (§1)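 Binding signal is given in arbitrary units that differ between domains and is the normalized, background-subtracted spot intensity averaged across replicates. Each GST-SH3 fusion from one of four yeast species was made in E. coli BL21(DE3), purified on glutathione Sepharose and incubated at 10 μg/ml overnight at 4°C on cellulose-bound synthetic 15-mer peptides in which cysteines were replaced by serines. Detection used anti-GST antibody, an HRP anti-mouse secondary and luminol, followed by imaging and Genespotter quantification.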
# [2] = molecular target: AgBbc1
# Outline: as §1
# [3] = molecular target: AgBem1-D1
# Outline: as §1
# [4] = molecular target: AgBzz1-D1
# Outline: as §1
# [5] = molecular target: AgBzz1-D2
# Outline: as §1
# [6] = molecular target: AgCyk3
# Outline: as §1
# [7] = molecular target: AgFus1
# Outline: as §1
# [8] = molecular target: AgHof1
# Outline: as §1
# [9] = molecular target: AgHse1
# Outline: as §1
# [10] = molecular target: AgLsb1
# Outline: as §1
# [11] = molecular target: AgLsb4
# Outline: as §1
# [12] = molecular target: AgMyo5
# Outline: as §1
# [13] = molecular target: AgNbp2
# Outline: as §1
# [14] = molecular target: AgRvs167
# Outline: as §1
# [15] = molecular target: AgSho1
# Outline: as §1
# [16] = molecular target: AgSla1-D1-D2
# Outline: as §1
# [17] = molecular target: AgSla1-D3
# Outline: as §1
# [18] = molecular target: CaAbp1-D1
# Outline: as §1
# [19] = molecular target: CaAbp1-D2
# Outline: as §1
# [20] = molecular target: CaBbc1
# Outline: as §1
# [21] = molecular target: CaBem1-D1
# Outline: as §1
# [22] = molecular target: CaBzz1-D1
# Outline: as §1
# [23] = molecular target: CaBzz1-D2
# Outline: as §1
# [24] = molecular target: CaCyk3
# Outline: as §1
# [25] = molecular target: CaFus1
# Outline: as §1
# [26] = molecular target: CaHof1
# Outline: as §1
# [27] = molecular target: CaHse1
# Outline: as §1
# [28] = molecular target: CaLsb1
# Outline: as §1
# [29] = molecular target: CaLsb4
# Outline: as §1
# [30] = molecular target: CaMyo5
# Outline: as §1
# [31] = molecular target: CaNbp2
# Outline: as §1
# [32] = molecular target: CaRvs167
# Outline: as §1
# [33] = molecular target: CaRvs167-3
# Outline: as §1
# [34] = molecular target: CaSho1
# Outline: as §1
# [35] = molecular target: CaSla1-D1-D2
# Outline: as §1
# [36] = molecular target: CaSla1-D3
# Outline: as §1
# [37] = molecular target: ScAbp1
# Outline: as §1
# [38] = molecular target: ScBbc1
# Outline: as §1
# [39] = molecular target: ScBem1-D1
# Outline: as §1
# [40] = molecular target: ScBzz1-D1
# Outline: as §1
# [41] = molecular target: ScBzz1-D2
# Outline: as §1
# [42] = molecular target: ScCyk3
# Outline: as §1
# [43] = molecular target: ScFus1
# Outline: as §1
# [44] = molecular target: ScHof1
# Outline: as §1
# [45] = molecular target: ScHse1
# Outline: as §1
# [46] = molecular target: ScLsb1
# Outline: as §1
# [47] = molecular target: ScLsb2
# Outline: as §1
# [48] = molecular target: ScLsb3
# Outline: as §1
# [49] = molecular target: ScLsb4
# Outline: as §1
# [50] = molecular target: ScMyo3
# Outline: as §1
# [51] = molecular target: ScMyo5
# Outline: as §1
# [52] = molecular target: ScNbp2
# Outline: as §1
# [53] = molecular target: ScPex13
# Outline: as §1
# [54] = molecular target: ScRvs167
# Outline: as §1
# [55] = molecular target: ScSho1
# Outline: as §1
# [56] = molecular target: ScSla1-D1-D2
# Outline: as §1
# [57] = molecular target: ScSla1-D3
# Outline: as §1
# [58] = molecular target: SpAbp1-D1
# Outline: as §1
# [59] = molecular target: SpBbc1
# Outline: as §1
# [60] = molecular target: SpBzz1-D1
# Outline: as §1
# [61] = molecular target: SpBzz1-D2
# Outline: as §1
# [62] = molecular target: SpCyk3
# Outline: as §1
# [63] = molecular target: SpHof1
# Outline: as §1
# [64] = molecular target: SpHof1-2
# Outline: as §1
# [65] = molecular target: SpHof1-3
# Outline: as §1
# [66] = molecular target: SpHse1
# Outline: as §1
# [67] = molecular target: SpLsb1
# Outline: as §1
# [68] = molecular target: SpLsb4
# Outline: as §1
# [69] = molecular target: SpMyo1
# Outline: as §1
# [70] = molecular target: SpNbp2
# Outline: as §1
# [71] = molecular target: SpPex13
# Outline: as §1
# [72] = molecular target: SpRvs167
# Outline: as §1
# [73] = molecular target: SpSla1-D1-D2
# Outline: as §1
# [74] = molecular target: SpSla1-D3
# Outline: as §1
binder,measurement,setting,value
DLFKPLPEPPTELGR,SPOT peptide array binding signal intensity,[1],2.5
same,SPOT peptide array binding signal intensity,[2],≤ 0
same,SPOT peptide array binding signal intensity,[3],≤ 0
same,SPOT peptide array binding signal intensity,[4],22
same,SPOT peptide array binding signal intensity,[5],≤ 0
same,SPOT peptide array binding signal intensity,[6],1
same,SPOT peptide array binding signal intensity,[7],1
same,SPOT peptide array binding signal intensity,[8],≤ 0
same,SPOT peptide array binding signal intensity,[9],27
same,SPOT peptide array binding signal intensity,[10],≤ 0
same,SPOT peptide array binding signal intensity,[11],5
same,SPOT peptide array binding signal intensity,[12],≤ 0
same,SPOT peptide array binding signal intensity,[13],≤ 0
same,SPOT peptide array binding signal intensity,[14],0.333
same,SPOT peptide array binding signal intensity,[15],1410
same,SPOT peptide array binding signal intensity,[16],≤ 0
same,SPOT peptide array binding signal intensity,[17],≤ 0
same,SPOT peptide array binding signal intensity,[18],≤ 0
same,SPOT peptide array binding signal intensity,[19],≤ 0
same,SPOT peptide array binding signal intensity,[20],≤ 0
same,SPOT peptide array binding signal intensity,[21],≤ 0
same,SPOT peptide array binding signal intensity,[22],≤ 0
same,SPOT peptide array binding signal intensity,[23],≤ 0
same,SPOT peptide array binding signal intensity,[24],≤ 0
same,SPOT peptide array binding signal intensity,[25],7
same,SPOT peptide array binding signal intensity,[26],1
same,SPOT peptide array binding signal intensity,[27],16
same,SPOT peptide array binding signal intensity,[28],≤ 0
same,SPOT peptide array binding signal intensity,[29],≤ 0
same,SPOT peptide array binding signal intensity,[30],≤ 0
same,SPOT peptide array binding signal intensity,[31],≤ 0
same,SPOT peptide array binding signal intensity,[32],6.67
same,SPOT peptide array binding signal intensity,[33],≤ 0
same,SPOT peptide array binding signal intensity,[34],2540
same,SPOT peptide array binding signal intensity,[35],≤ 0
same,SPOT peptide array binding signal intensity,[36],≤ 0
same,SPOT peptide array binding signal intensity,[37],≤ 0
same,SPOT peptide array binding signal intensity,[38],≤ 0
same,SPOT peptide array binding signal intensity,[39],≤ 0
same,SPOT peptide array binding signal intensity,[40],1
same,SPOT peptide array binding signal intensity,[41],≤ 0
same,SPOT peptide array binding signal intensity,[42],≤ 0
same,SPOT peptide array binding signal intensity,[43],≤ 0
same,SPOT peptide array binding signal intensity,[44],1
same,SPOT peptide array binding signal intensity,[45],≤ 0
same,SPOT peptide array binding signal intensity,[46],≤ 0
same,SPOT peptide array binding signal intensity,[47],≤ 0
same,SPOT peptide array binding signal intensity,[48],≤ 0
same,SPOT peptide array binding signal intensity,[49],10
same,SPOT peptide array binding signal intensity,[50],≤ 0
same,SPOT peptide array binding signal intensity,[51],≤ 0
same,SPOT peptide array binding signal intensity,[52],≤ 0
same,SPOT peptide array binding signal intensity,[53],1030
same,SPOT peptide array binding signal intensity,[54],≤ 0
same,SPOT peptide array binding signal intensity,[55],5560
same,SPOT peptide array binding signal intensity,[56],≤ 0
same,SPOT peptide array binding signal intensity,[57],3
same,SPOT peptide array binding signal intensity,[58],≤ 0
same,SPOT peptide array binding signal intensity,[59],≤ 0
same,SPOT peptide array binding signal intensity,[60],≤ 0
same,SPOT peptide array binding signal intensity,[61],≤ 0
same,SPOT peptide array binding signal intensity,[62],1.5
same,SPOT peptide array binding signal intensity,[63],1460
same,SPOT peptide array binding signal intensity,[64],1970
same,SPOT peptide array binding signal intensity,[65],734
same,SPOT peptide array binding signal intensity,[66],0.75
same,SPOT peptide array binding signal intensity,[67],≤ 0
same,SPOT peptide array binding signal intensity,[68],≤ 0
same,SPOT peptide array binding signal intensity,[69],≤ 0
same,SPOT peptide array binding signal intensity,[70],≤ 0
same,SPOT peptide array binding signal intensity,[71],3
same,SPOT peptide array binding signal intensity,[72],5.67
same,SPOT peptide array binding signal intensity,[73],≤ 0
same,SPOT peptide array binding signal intensity,[74],≤ 0
PSTMDFPKLPSFQNS,SPOT peptide array binding signal intensity,[31],340
same,SPOT peptide array binding signal intensity,[32],33.3
same,SPOT peptide array binding signal intensity,[33],6.5
same,SPOT peptide array binding signal intensity,[34],1290
same,SPOT peptide array binding signal intensity,[35],136
same,SPOT peptide array binding signal intensity,[36],157
same,SPOT peptide array binding signal intensity,[37],3
same,SPOT peptide array binding signal intensity,[38],≤ 0
same,SPOT peptide array binding signal intensity,[39],≤ 0
same,SPOT peptide array binding signal intensity,[40],2
same,SPOT peptide array binding signal intensity,[41],10.5
same,SPOT peptide array binding signal intensity,[42],5
same,SPOT peptide array binding signal intensity,[43],414
same,SPOT peptide array binding signal intensity,[44],88.2
same,SPOT peptide array binding signal intensity,[45],130
same,SPOT peptide array binding signal intensity,[46],11
same,SPOT peptide array binding signal intensity,[47],≤ 0
same,SPOT peptide array binding signal intensity,[48],184
same,SPOT peptide array binding signal intensity,[49],140
same,SPOT peptide array binding signal intensity,[50],28.5
same,SPOT peptide array binding signal intensity,[51],10.5
same,SPOT peptide array binding signal intensity,[52],252
same,SPOT peptide array binding signal intensity,[53],221
same,SPOT peptide array binding signal intensity,[54],11.3
same,SPOT peptide array binding signal intensity,[55],528
same,SPOT peptide array binding signal intensity,[56],60
same,SPOT peptide array binding signal intensity,[57],290
same,SPOT peptide array binding signal intensity,[58],≤ 0
same,SPOT peptide array binding signal intensity,[59],≤ 0
same,SPOT peptide array binding signal intensity,[60],205
same,SPOT peptide array binding signal intensity,[61],10.5
same,SPOT peptide array binding signal intensity,[62],1
same,SPOT peptide array binding signal intensity,[63],30.2
same,SPOT peptide array binding signal intensity,[64],72.2
same,SPOT peptide array binding signal intensity,[65],18
same,SPOT peptide array binding signal intensity,[66],289
same,SPOT peptide array binding signal intensity,[67],≤ 0
same,SPOT peptide array binding signal intensity,[68],658
same,SPOT peptide array binding signal intensity,[69],91.5
same,SPOT peptide array binding signal intensity,[70],130
same,SPOT peptide array binding signal intensity,[71],38
same,SPOT peptide array binding signal intensity,[72],59
same,SPOT peptide array binding signal intensity,[73],4
same,SPOT peptide array binding signal intensity,[74],133
